± gives the standard deviation of the averaged measurements.
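Note: TDF denotes transformed human dermal fibroblasts of mesenchymal origin.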

In one assay the test system is HCC1569. Kind of assay: cell number relative to DMSO (% of DMSO); higher = more cells (less growth inhibition / toxicity). The conditions noted are these: concentration: 10 µM; 24 h. The essentials: (§1)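 H1.0 nuclear intensity or cell number is expressed as percent of the plate control, with the median of replicates taken. HCC1569 and TDF cells were treated with compounds at 10 µM for 24 h at 37 °C, in triplicate, then fixed and immunostained for H1.0 with DAPI as a nuclear stain. HCC1569 values were smoothed to correct for positional effects.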
Compound `CCN(c1nc(N)c(C(=O)N=C(N)N)nc1Cl)C(C)C` [5-(N-Ethyl-N-isopropyl)amiloride] returned a cell number of 103. The same measure, in the same setting: under `Cn1cnc2c(F)c(Nc3ccc(Br)cc3Cl)c(C(=O)NOCCO)cc21` stands 105. On the same count and under the same terms, under `CN(C)CCC=C1c2ccccc2CCc2ccccc21.Cl` [Amitriptyline.HCl] stands 105; under `C=C1CCC2OC2(C)CCC2C1CC2(C)C` (stereo unspecified) [Caryophylline], 104. Consider `CCOC(=O)[C@H](CCc1ccccc1)N[C@@H](C)C(=O)N1CCC[C@H]1C(=O)O.O=C(O)C=CC(=O)O`, for which the cell number came out at 102. Still for that read-out and setting: under `CCOc1ccc(C(Nc2ccccn2)c2ccc3ccc(C)nc3c2O)cc1C` (stereo unspecified) stands 87.7. `COc1ccc2c(c1OC)C(=O)OC2C1c2c(cc3c(c2OC)OCO3)CCN1C.Cl` (stereo unspecified) [Noscapine hydrchloride] showed a cell number of 102.

Compound `CC(=O)NCCOC(=O)[C@H](Oc1cccc(C(F)(F)F)c1)c1ccc(Cl)cc1` yielded a cell number of 104. `Cn1cc(C=C2C(=O)Nc3ccc(S(N)(=O)=O)cc32)c2ccccc21` [Syk Inhibitor] came in with a cell number of 84.1. The same measure, in the same setting: under `CC(=O)OC1CC2(C)C(CC(O)C3C4(C)CCC(O)C(C)C4CCC32C)C1=C(CCC=C(C)C)C(=O)[O-].[Na+]` (stereo unspecified) [Fusidic acid sodium] stands 105; under `COc1cc(OC)cc(C(CNc2ncnc3c2ncn3C2OC(CO)C(O)C2O)c2ccccc2C)c1` (stereo unspecified), 101; under `Oc1cc2c(c(Cl)c1O)CCNCC2c1ccccc1` (stereo unspecified), 99.5.

For the compound `O=[N+]([O-])c1ccc(Nc2nc(N3CCOCC3)nc(N3CCOCC3)n2)cc1`, the cell number amounted to 96.5. The same measure, in the same setting: under `CCOC(=O)C1=C(COCCN)NC(C)=C(C(=O)OC)C1c1ccccc1Cl` (stereo unspecified) [Amlodipine] stands 98.4.

The compound `C=C1C(=O)OC2C1CCC(C)=CCCC1(C)OC21` (stereo unspecified) [Parthenolide] yielded a cell number of 65.2 ± 7.3. On the same count and under the same terms, under `O=C(Nc1cccc(C(F)(F)F)c1)Nc1cc(S(=O)(=O)NC2CC2)ccc1-c1ccsc1` stands 91.2. On the same count and under the same terms, the same measure for `Cl.c1ccc(-n2c(C3=NCCN3)cc3ccccc32)cc1`: 98.8. Same read-out and setting: the same measure for `O=c1c2ccccc2[nH]c(=S)n1CCN1CCC(=C(c2ccc(F)cc2)c2ccc(F)cc2)CC1` [Diacylglycerol Kinase Inhibitor II]: 105 ± 1.1; for `COc1cc2nccc(Oc3ccc(NC(=O)NC4CC4)c(Cl)c3)c2cc1C(N)=O`: 83.8; for `CC(C=CC1=C(C)CCCC1(C)C)=CC=CC(C)=CC(=O)Nc1ccc(O)cc1` [Retinoic acid p-hydroxyanilide]: 42.9.

`O=c1c(-c2ccc(O)cc2)coc2cc(O)cc(O)c12` [Genistein] registered a cell number of 97.9 ± 4.4.

Take `O=C(O)CN(CCOCCOCCN(CC(=O)O)CC(=O)O)CC(=O)O`: the cell number was determined as 99.4. On to `CCCc1cc(C(N)=S)ccn1` [Prothionamide], for which the cell number is 106. Still for that read-out and setting: under `COC(=O)C1C(O)CCC2CN3CCc4c([nH]c5ccccc45)C3CC21` (stereo unspecified) [Corynanthine] stands 106; under `COc1cc(C2c3cc4c(cc3C(OC3OC5COC(C)OC5C(O)C3O)C3COC(=O)C23)OCO4)cc(OC)c1O` (stereo unspecified) [Etoposide], 74.1 ± 1.6. Same read-out and setting: the same measure for `CON=C(C(=O)NC1C(=O)N2C(C(=O)O)=C(COC(C)=O)CSC12)c1csc(N)n1` (stereo unspecified) [Cefotaxime Acid]: 107.

In a further assay the test system is TDF. Described as above. The conditions noted are these: concentration: 10 µM; 24 h. Summed up:
as §1
Take `COc1ccc(-n2[nH]c3c(cnc4ccccc43)c2=O)cc1` [2-(4-methoxyphenyl)-1H-pyrazolo[4,3-c]quinolin-3(2H)-one]: the cell number stood at 87.8. The same measure, in the same setting: under `CC(NC(=O)CCc1nc(=O)c2ccccc2[nH]1)c1ccccc1` (stereo unspecified) stands 111.

Turning to `CC(=O)NC1C(N=C(N)N)C=C(C(=O)O)OC1C(O)C(O)CO` (stereo unspecified), the cell number is 115. Same read-out and setting: the same measure for `O=C(O)Cc1c[nH]c2ccc(O)cc12` [5-Hydroxyindolacetic acid]: 99.5. Compound `NCCCC(=O)O` yielded a cell number of 106. For `COc1ncnc(NS(=O)(=O)c2ccc(N)cc2)c1OC` [Sulfadoxine], the cell number came out at 97.4. `CC(=O)OC1(C(C)=O)CCC2C3CC(C)C4=CC(=O)CCC4(C)C3CCC21C` (stereo unspecified) [Medroxyprogesterone 17-Acetate]: the cell number came to 112.

For `CC(=O)Oc1ccc(C(c2ccc(OC(C)=O)cc2)c2ccccn2)cc1` [Bisacodyl], the cell number is 102. Same read-out and setting: the same measure for `NS(=O)(=O)c1cc2c(cc1Cl)NC=NS2(=O)=O` [Chlorothiazide]: 105; for `CC(C=CC1(O)C(C)=CC(=O)CC1(C)C)=CC(=O)O` (racemic): 103; for `CC(C)CC(NC(=O)C(Cc1ccccc1)NC(=O)c1cnccn1)B(O)O` (stereo unspecified) [Bortezomib]: 10.2. On the same count and under the same terms, the same measure for `CC1OC(OCC2OC(Oc3cc(O)c4c(c3)OC(c3ccc(O)c(O)c3)CC4=O)C(O)C(O)C2O)C(O)C(O)C1O` (stereo unspecified) [Eriocitrin]: 119. The same measure, in the same setting: under `CC(C)NCC(O)c1ccc2ccccc2c1.Cl` (stereo unspecified) [Pronethalol.HCl] stands 107. `C[C@@H](c1nc(-c2ccc(C#N)cc2)cs1)[C@](O)(Cn1cncn1)c1ccc(F)cc1F` gave a cell number of 95. Same read-out and setting: under `CCN(c1nc(N)c(C(=O)N=C(N)N)nc1Cl)C(C)C` [5-(N-Ethyl-N-isopropyl)amiloride] stands 95; under `Cn1cnc2c(F)c(Nc3ccc(Br)cc3Cl)c(C(=O)NOCCO)cc21`, 91.8; under `CN(C)CCC=C1c2ccccc2CCc2ccccc21.Cl` [Amitriptyline.HCl], 89.4.

For `C=C1CCC2OC2(C)CCC2C1CC2(C)C` (stereo unspecified) [Caryophylline], the cell number was determined as 99. Still for that read-out and setting: the same measure for `CCOC(=O)[C@H](CCc1ccccc1)N[C@@H](C)C(=O)N1CCC[C@H]1C(=O)O.O=C(O)C=CC(=O)O`: 99.6.

In the case of `CCOc1ccc(C(Nc2ccccn2)c2ccc3ccc(C)nc3c2O)cc1C` (stereo unspecified), the cell number amounted to 84.1. Still for that read-out and setting: the same measure for `COc1ccc2c(c1OC)C(=O)OC2C1c2c(cc3c(c2OC)OCO3)CCN1C.Cl` (stereo unspecified) [Noscapine hydrchloride]: 93.7; for `CC(=O)NCCOC(=O)[C@H](Oc1cccc(C(F)(F)F)c1)c1ccc(Cl)cc1`: 100; for `Cn1cc(C=C2C(=O)Nc3ccc(S(N)(=O)=O)cc32)c2ccccc21` [Syk Inhibitor]: 95.3.

For the compound `CC(=O)OC1CC2(C)C(CC(O)C3C4(C)CCC(O)C(C)C4CCC32C)C1=C(CCC=C(C)C)C(=O)[O-].[Na+]` (stereo unspecified) [Fusidic acid sodium], the cell number is 113.

On to `COc1cc(OC)cc(C(CNc2ncnc3c2ncn3C2OC(CO)C(O)C2O)c2ccccc2C)c1` (stereo unspecified), for which the cell number came to 103.

Compound `Oc1cc2c(c(Cl)c1O)CCNCC2c1ccccc1` (stereo unspecified) registered a cell number of 87.8.

For `O=[N+]([O-])c1ccc(Nc2nc(N3CCOCC3)nc(N3CCOCC3)n2)cc1`, the cell number worked out at 99. The same measure, in the same setting: the same measure for `CCOC(=O)C1=C(COCCN)NC(C)=C(C(=O)OC)C1c1ccccc1Cl` (stereo unspecified) [Amlodipine]: 106. The same measure, in the same setting: under `C=C1C(=O)OC2C1CCC(C)=CCCC1(C)OC21` (stereo unspecified) [Parthenolide] stands 50.3 ± 3.6; under `O=C(Nc1cccc(C(F)(F)F)c1)Nc1cc(S(=O)(=O)NC2CC2)ccc1-c1ccsc1`, 89.5. Still for that read-out and setting: under `Cl.c1ccc(-n2c(C3=NCCN3)cc3ccccc32)cc1` stands 92.4. Compound `O=c1c2ccccc2[nH]c(=S)n1CCN1CCC(=C(c2ccc(F)cc2)c2ccc(F)cc2)CC1` [Diacylglycerol Kinase Inhibitor II] displayed a cell number of 93.8 ± 1.5. Same read-out and setting: under `COc1cc2nccc(Oc3ccc(NC(=O)NC4CC4)c(Cl)c3)c2cc1C(N)=O` stands 94.9. Same read-out and setting: the same measure for `CC(C=CC1=C(C)CCCC1(C)C)=CC=CC(C)=CC(=O)Nc1ccc(O)cc1` [Retinoic acid p-hydroxyanilide]: 85.3; for `O=c1c(-c2ccc(O)cc2)coc2cc(O)cc(O)c12` [Genistein]: 99 ± 4.5; for `O=C(O)CN(CCOCCOCCN(CC(=O)O)CC(=O)O)CC(=O)O`: 105. Still for that read-out and setting: the same measure for `CCCc1cc(C(N)=S)ccn1` [Prothionamide]: 97.3. In turn, `COC(=O)C1C(O)CCC2CN3CCc4c([nH]c5ccccc45)C3CC21` (stereo unspecified) [Corynanthine] yielded a cell number of 94.3. The same measure, in the same setting: under `COc1cc(C2c3cc4c(cc3C(OC3OC5COC(C)OC5C(O)C3O)C3COC(=O)C23)OCO4)cc(OC)c1O` (stereo unspecified) [Etoposide] stands 42.1 ± 4.8; under `CON=C(C(=O)NC1C(=O)N2C(C(=O)O)=C(COC(C)=O)CSC12)c1csc(N)n1` (stereo unspecified) [Cefotaxime Acid], 99.1.

Source of the values: the supplement of paper PMC7156485.
